In PubChem BioAssay:
Where “and” joins values, the source holds several entries; their conditions need not be identical. Equal entries are not always repeated. Calls of active or inactive are those of the source. Rule as the data show it, unless noted: active = inhibition above about 44%; inactive = the rest.

How the values were obtained:
[1] = target: Nuclear receptor coactivator 3 (Homo sapiens) (UniProt Q9Y6Q9); assay: NCOA3 GAL4-fusion reporter inhibition – cell-based, luminescence, quadruplicate, confirmation (AID 588792;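 active = mean inhibition over 43.08%, the solvent-only control mean plus 3 SD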;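 also: 0% = DMSO treated cells and 100% = gossypol at 36 µM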); conditions: HEK293 GAL4-SRC3 luciferase reporter, at 3.6 µM, hits give high values
Chain of Nuclear receptor coactivator 3 (Homo sapiens) (Q9Y6Q9 whole entry, looked up, the tested form may be a part): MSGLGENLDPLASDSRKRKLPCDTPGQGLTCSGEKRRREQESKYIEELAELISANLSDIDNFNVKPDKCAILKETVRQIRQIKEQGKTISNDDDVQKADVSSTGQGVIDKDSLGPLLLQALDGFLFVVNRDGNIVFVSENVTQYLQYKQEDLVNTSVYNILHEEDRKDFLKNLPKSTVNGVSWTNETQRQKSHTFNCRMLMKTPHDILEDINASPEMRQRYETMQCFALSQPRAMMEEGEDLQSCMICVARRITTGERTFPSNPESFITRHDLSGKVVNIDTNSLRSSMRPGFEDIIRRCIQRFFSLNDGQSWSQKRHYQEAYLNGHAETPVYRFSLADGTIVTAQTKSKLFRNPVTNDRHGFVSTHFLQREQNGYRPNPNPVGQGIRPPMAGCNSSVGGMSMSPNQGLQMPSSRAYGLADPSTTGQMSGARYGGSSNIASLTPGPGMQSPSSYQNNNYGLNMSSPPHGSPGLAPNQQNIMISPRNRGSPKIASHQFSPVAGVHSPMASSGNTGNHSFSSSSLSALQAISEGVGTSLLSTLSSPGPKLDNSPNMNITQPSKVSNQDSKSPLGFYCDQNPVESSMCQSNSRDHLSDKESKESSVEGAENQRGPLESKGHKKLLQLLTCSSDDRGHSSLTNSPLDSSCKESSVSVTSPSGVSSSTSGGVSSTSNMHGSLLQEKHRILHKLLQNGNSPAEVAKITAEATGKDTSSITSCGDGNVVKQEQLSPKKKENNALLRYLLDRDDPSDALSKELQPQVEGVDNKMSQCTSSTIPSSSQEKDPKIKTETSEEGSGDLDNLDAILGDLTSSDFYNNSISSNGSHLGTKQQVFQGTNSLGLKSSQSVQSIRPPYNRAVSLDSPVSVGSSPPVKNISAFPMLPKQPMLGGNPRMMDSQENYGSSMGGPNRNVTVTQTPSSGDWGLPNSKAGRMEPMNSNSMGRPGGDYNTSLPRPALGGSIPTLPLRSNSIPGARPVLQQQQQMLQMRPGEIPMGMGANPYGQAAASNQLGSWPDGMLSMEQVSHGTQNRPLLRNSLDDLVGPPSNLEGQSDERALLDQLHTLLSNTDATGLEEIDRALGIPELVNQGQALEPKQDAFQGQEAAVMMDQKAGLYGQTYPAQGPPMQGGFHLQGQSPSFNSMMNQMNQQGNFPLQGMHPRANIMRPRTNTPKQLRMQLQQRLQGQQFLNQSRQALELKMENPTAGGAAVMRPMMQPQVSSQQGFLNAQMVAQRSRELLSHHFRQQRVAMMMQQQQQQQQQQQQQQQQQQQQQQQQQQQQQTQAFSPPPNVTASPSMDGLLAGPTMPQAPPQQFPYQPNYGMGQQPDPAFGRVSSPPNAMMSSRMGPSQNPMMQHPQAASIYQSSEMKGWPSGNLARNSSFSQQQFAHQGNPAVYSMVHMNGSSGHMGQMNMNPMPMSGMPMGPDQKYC

[2] = test system: transactivating tegument protein VP16 (Human herpesvirus 1), Gal4-VP16 luciferase reporter; assay: repression of VP16-driven luciferase reporter – cell-based, luminescence, high throughput, counter-screen for SRC3 inhibitor project (AID 588794; in the data active = inhibition above about 30%); conditions: mammalian cells, at 3.6 µM, hits give high values
[3] = target: Nuclear receptor coactivator 1 (Homo sapiens) (UniProt Q15788); assay: NCOA1 GAL4-fusion reporter inhibition – cell-based, luminescence, quadruplicate, confirmation (AID 588820;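 active = mean inhibition above 46.68%, the untreated control wells mean plus 3 SD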;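 also: 0% = DMSO wells and 100% = gossypol 36 µM treated wells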); conditions: HEK293 GAL4-SRC1 luciferase reporter, at 3.6 µM, hits give high values
Chain of Nuclear receptor coactivator 1 (Homo sapiens) (Q15788 whole entry, looked up, the tested form may be a part): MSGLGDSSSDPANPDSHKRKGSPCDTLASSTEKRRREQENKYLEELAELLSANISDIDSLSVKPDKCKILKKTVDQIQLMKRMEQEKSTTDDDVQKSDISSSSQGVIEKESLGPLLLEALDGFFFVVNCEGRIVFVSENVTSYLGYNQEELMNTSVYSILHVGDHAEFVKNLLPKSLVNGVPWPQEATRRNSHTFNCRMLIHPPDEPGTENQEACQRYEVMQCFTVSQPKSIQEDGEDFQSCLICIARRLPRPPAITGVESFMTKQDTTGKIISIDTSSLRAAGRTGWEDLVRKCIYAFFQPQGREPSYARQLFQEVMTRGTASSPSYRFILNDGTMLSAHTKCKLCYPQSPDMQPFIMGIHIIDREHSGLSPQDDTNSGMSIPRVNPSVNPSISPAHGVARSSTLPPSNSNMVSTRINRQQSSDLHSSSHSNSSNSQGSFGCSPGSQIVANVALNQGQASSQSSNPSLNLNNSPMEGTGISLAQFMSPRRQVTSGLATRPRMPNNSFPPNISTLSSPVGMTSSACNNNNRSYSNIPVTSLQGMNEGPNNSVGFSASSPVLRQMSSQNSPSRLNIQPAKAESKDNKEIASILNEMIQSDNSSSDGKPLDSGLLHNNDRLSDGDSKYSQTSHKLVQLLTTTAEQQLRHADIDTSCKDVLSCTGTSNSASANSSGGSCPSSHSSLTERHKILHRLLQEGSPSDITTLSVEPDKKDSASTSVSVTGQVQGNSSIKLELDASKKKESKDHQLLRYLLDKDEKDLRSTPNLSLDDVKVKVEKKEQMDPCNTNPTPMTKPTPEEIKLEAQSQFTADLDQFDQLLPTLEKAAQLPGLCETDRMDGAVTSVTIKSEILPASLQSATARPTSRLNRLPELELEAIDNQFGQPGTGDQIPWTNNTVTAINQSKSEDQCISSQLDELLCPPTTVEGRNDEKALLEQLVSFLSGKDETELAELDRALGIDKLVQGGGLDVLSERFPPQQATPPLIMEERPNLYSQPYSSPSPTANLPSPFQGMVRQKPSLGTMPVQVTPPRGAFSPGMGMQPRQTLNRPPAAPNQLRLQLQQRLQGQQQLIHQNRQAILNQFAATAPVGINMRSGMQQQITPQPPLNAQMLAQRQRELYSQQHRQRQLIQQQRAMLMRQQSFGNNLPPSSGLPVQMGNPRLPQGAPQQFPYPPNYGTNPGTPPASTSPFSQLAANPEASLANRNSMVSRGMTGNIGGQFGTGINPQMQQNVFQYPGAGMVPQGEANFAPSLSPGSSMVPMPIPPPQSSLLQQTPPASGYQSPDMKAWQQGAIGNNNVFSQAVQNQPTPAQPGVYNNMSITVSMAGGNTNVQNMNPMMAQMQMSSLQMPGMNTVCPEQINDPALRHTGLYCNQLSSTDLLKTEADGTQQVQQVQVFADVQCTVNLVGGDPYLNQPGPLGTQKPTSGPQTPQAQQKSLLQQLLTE

[4] = repression of VP16-driven luciferase reporter – cell-based, luminescence, high throughput, counter-screen for SRC1 inhibitor project (AID 588824; in the data active = inhibition above about 25%); conditions: cell-based VP16 transactivation luciferase luminescence; at 3.6 µM; hits give high values
[5] = StAR promoter reporter inhibitors, counter-screen for LRH-1 inverse agonist project, cell-based, luminescence, high throughput (AID 651611; in the data active = inhibition above about 28%); conditions: StAR promoter luciferase reporter counterscreen, at 3.6 µM, hits give high values
[6] = target: Nuclear receptor subfamily 5 group A member 2 (Homo sapiens) (UniProt O00482); assay: NR5A2 activity suppression in reporter cells – cell-based, luminescence, confirmation (AID 651613; in the data active = inhibition above about 42%;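 also: HEK293T cells co-transfected with LRH-1 and StAR promoter luciferase reporter; 0% = vehicle wells and 100% = parental cells lacking receptor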); conditions: cell-based LRH-1 luciferase reporter, inverse agonism; at 3.6 µM; hits give high values
Chain of Nuclear receptor subfamily 5 group A member 2 (Homo sapiens) (O00482 whole entry, looked up): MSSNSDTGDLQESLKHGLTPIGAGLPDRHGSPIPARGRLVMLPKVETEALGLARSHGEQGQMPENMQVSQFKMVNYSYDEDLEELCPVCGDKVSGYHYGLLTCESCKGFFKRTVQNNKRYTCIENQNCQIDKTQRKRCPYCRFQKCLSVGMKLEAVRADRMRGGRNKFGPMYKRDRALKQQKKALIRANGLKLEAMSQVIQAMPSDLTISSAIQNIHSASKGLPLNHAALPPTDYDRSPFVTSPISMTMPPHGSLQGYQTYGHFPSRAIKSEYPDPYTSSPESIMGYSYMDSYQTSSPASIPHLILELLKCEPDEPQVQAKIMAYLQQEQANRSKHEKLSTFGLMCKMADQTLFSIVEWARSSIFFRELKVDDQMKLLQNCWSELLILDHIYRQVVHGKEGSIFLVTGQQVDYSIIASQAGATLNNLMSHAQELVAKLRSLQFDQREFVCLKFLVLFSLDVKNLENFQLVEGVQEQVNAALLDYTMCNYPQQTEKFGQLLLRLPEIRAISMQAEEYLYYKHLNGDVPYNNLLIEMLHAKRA

[7] = target: Steroidogenic factor 1 (Homo sapiens) (UniProt Q13285); assay: inverse agonism at SF1 nuclear receptor – cell-based, luminescence, high throughput, counter-screen for LRH-1 inverse agonist project (AID 651614); conditions: cell-based SF1 luciferase reporter, at 3.6 µM, hits give high values;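 also: cells cotransfected with StAR promoter reporter and SF1 expression vector; 0% = vehicle on cells with receptor and 100% = vehicle on cells lacking receptor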
Chain of Steroidogenic factor 1 (Homo sapiens) (Q13285 whole entry, looked up, the tested form may be a part): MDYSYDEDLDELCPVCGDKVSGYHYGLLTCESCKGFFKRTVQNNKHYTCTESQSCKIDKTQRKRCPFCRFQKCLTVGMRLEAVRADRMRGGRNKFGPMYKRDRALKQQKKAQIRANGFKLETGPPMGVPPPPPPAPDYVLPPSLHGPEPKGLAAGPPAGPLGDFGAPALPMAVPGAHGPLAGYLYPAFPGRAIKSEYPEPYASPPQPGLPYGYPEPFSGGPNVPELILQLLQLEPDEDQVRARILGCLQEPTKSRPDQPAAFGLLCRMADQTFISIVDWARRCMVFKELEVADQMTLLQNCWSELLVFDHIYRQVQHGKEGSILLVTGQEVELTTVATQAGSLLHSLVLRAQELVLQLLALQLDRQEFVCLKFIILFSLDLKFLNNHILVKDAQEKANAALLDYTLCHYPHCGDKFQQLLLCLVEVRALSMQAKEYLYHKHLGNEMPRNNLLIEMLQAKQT

[8] = compounds suppressing VP16-driven luciferase signal – cell-based, luminescence, high throughput, counter-screen for LRH-1 inverse agonist project (AID 651615; in the data active = inhibition above about 33%); conditions: Gal4-VP16 luciferase reporter cells, at 3.6 µM, hits give high values

Measured: inhibition

O=C(Nc1ccon1)c1nc[nH]c1C(=O)NCc1ccccc1
active: [2] 52.7% | [4] 53.3% | [5] 50.5% | [6] 58.4% | [7] 51% | [8] 68%
inactive: [1] 35.1% | [3] 27.6%

CCCCC(=O)NC(c1ccccc1)c1ccc2cccnc2c1O (stereo not drawn)
inactive: [3] 27.8%
active: [1] 53.3% | [2] 36.9% | [4] 29.2% | [5] 60.3% | [6] 69.5% | [7] 63.6% | [8] 73%

Cc1nn(C(C)(C)C)c(C)c1/C=N/OC(=O)Nc1ccc(Cl)cc1
active: [1] 94% | [2] 91.8% | [3] 87.3% | [4] 87.8% | [5] 92.3% | [6] 95.5% | [7] 93.6% | [8] 88.7%

COc1ccccc1NC(=S)NN=C(C)c1ccccn1
active: [2] 65.2% | [4] 64% | [5] 81.8% | [6] 98.4% | [7] 85.8% | [8] 70.8%
inactive: [1] 4.97% | [3] -16.5%

Cc1ccc(/C=C/C(=O)c2c(C)cc(C)[nH]c2=O)cc1
active: [1] 46.8% | [2] 40% | [3] 47% | [4] 46.4% | [5] 35.3% | [6] 42.8% | [7] 50.4% | [8] 60.4%

CC(NNC(=S)N1CCN(c2ccccn2)CC1)c1nccc2ccccc12 (stereo not drawn)
active: [1] 61.5% | [2] 54.2% | [3] 55.6% | [4] 59.5% | [5] 80.9% | [6] 97.1% | [7] 89.3% | [8] 61%

CC[n+]1c(/C=C2\Sc3ccccc3N2C)ccc2cccc(C)c21
inactive: [3] 36.2%
active: [1] 47.9% | [2] 68% | [4] 79.5% | [5] 76.7% | [6] 109% | [7] 91.6% | [8] 87%

O=C(Nc1ccc([N+](=O)[O-])cc1)c1ccc(Cn2cc([N+](=O)[O-])cn2)cc1
active: [1] 43.1% | [2] 58.7% | [4] 56.1% | [5] 52.3% | [6] 77.3% | [7] 72.8% | [8] 74.4%
inactive: [3] 29.1%

CC(C)(C)c1ccc(-c2cn(-c3ccc(Br)cc3)c3[n+]2CCCS3)cc1
active: [1] 51.1% | [2] 59.4% | [3] 52.1% | [4] 61% | [5] 47.8% | [6] 107% | [7] 80.7% | [8] 89.2%

CCN(CC)c1ccc(C(=C2C=CC(=[N+](CC)CC)C=C2)c2ccc(N(CC)CC)cc2)cc1
active: [1] 85.3% | [2] 89.9% | [3] 60.9% | [4] 84.3% | [5] 85.6% | [6] 110% | [7] 97.1% | [8] 97.1%

COc1cccc(/C=N/Nc2ncnc3scc(-c4ccccc4)c23)c1O
active: [1] 83.3% | [2] 70.3% | [3] 76.8% | [4] 65.2% | [5] 89.1% | [6] 103% | [7] 89.4% | [8] 65.1%

CC(C)CC(=NNC(=O)c1ccncc1)c1cc(Cl)ccc1O
active: [1] 80.1% | [2] 72.5% | [3] 65.2% | [4] 78.7% | [5] 88.6% | [6] 101% | [7] 92.5% | [8] 85.7%

CCN1/C(=C/C(C)=C/c2sc3ccccc3[n+]2CC)Sc2ccccc21
active: [1] 80.9% | [2] 84.2% | [3] 58.4% | [4] 81.6% | [5] 77% and 81.8% | [6] 107% and 106% | [7] 89.7% and 93.3% | [8] 88.1% and 89.4%

COc1ccc(/C=C/c2cc(-c3ccc(C)cc3)o[n+]2C)cc1
active: [1] 65.6% | [2] 74.6% | [3] 56.2% | [4] 71.5% | [5] 62.3% | [6] 98.9% | [7] 89.8% | [8] 83.6%

Cc1ccc(O)c(N=Nc2nccs2)c1
active: [1] 65.3% | [2] 57% | [4] 55.5% | [5] 79.3% | [6] 97.6% | [7] 78.5% | [8] 62.3%
inactive: [3] 36%

CCn1cc(/C=C/c2cc[n+](C)cc2)c2ccccc21
inactive: [1] 21.5% | [3] 3.02%
active: [2] 38.4% | [4] 47.3% | [5] 40.5% | [6] 65.9% | [7] 66.8% | [8] 57.1%
